Source: PubChem BioAssay (Tox21)
Several values for one entry are separate records, joined by “and”; a condition that tells them apart may be missing. Identical values can stand only once. Records with an inconclusive call do not appear. Entries that show only a call come without a potency. Where a structure was tested more than once in an assay, its records may differ in their call. Activity calls are given as the source filed them. The call rests on the fitted dose curve.

The compounds below were run against Retinoic acid receptor RXR-alpha (Homo sapiens) (UniProt P19793) (assay: qHTS assay to identify small molecule agonists of the RXR signaling pathway (AID 1159527; further: nearly all actives have a fitted effect of over 35% in size)). Conditions: HEK293T RXRa-UAS-bla, beta-lactamase ratio, 16 h; series mostly up to 76.8 µM.
Sequence of Retinoic acid receptor RXR-alpha (Homo sapiens) (P19793 whole entry, looked up): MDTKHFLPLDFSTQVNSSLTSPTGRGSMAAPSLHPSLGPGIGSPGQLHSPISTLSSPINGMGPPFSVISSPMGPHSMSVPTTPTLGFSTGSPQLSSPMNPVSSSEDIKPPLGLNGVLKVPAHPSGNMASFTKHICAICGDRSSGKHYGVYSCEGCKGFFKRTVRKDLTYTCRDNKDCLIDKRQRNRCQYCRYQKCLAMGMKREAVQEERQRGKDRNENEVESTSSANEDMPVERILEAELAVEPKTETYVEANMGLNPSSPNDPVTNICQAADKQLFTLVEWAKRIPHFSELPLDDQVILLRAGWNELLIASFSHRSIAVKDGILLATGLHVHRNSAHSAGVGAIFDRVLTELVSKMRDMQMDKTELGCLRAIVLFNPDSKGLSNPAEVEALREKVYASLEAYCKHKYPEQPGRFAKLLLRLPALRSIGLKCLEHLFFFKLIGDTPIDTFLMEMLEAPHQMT
How it was run: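 16 hr incubation of compound-treated RXR-alpha-UAS-bla HEK 293T cells (2% charcoal-stripped FBS, 37 C) preceded a 2 hr room-temperature LiveBLAzer FRET substrate step and blue/green fluorescence measurement.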
Potency means the concentration at half of the fitted maximal effect.

Compound | Potency
COP(=S)(OC)SCN1C(=O)c2ccccc2C1=O | inactive
Oc1ccc(Cl)cc1 | inactive
Cc1ccccc1N | inactive
C=C(C)C(=O)OCC(CC)CCCC (centres undefined) | inactive
COP(=S)(OC)Oc1ccc(SC)c(C)c1 | inactive
Cc1cccc(N)c1 | inactive
CCOP(=S)(OCC)Oc1cc(C)nc(C(C)C)n1 | inactive
Nc1ccc([As](=O)(O)O)cc1 | inactive
c1ccc2c(c1)CCCC2 | inactive
O=C(O)C(Br)Br | inactive
C=CC(=O)OCC(CC)CCCC (centres undefined) | inactive
CC12CC1(C)C(=O)N(c1cc(Cl)cc(Cl)c1)C2=O (centres undefined) | inactive
Nc1cccc(Cl)c1 | inactive
Cc1cccc(C)c1N | inactive
NNc1ccccc1 | inactive
CCCOC(=O)c1ccccc1C(=O)OCCC | inactive
OCc1ccco1 | inactive and 5.49 µM (active)
O=C(O)CCCc1ccc(N(CCCl)CCCl)cc1 | inactive
CC(=O)C1CCOC1=O (centres undefined) | inactive
CC(=O)/C=C/c1ccccc1 | inactive
CC(C)CCCCCCOC(=O)c1ccccc1C(=O)OCCCCCCC(C)C | inactive
O=C(O)C1C(C(=O)O)C2(Cl)C(Cl)=C(Cl)C1(Cl)C2(Cl)Cl (centres undefined) | inactive
CC(C)(C)C(=O)CCl | inactive
O=C(O)COc1ccccc1 | inactive
O=[N+]([O-])c1cc([As](=O)(O)O)ccc1O | inactive
O=C(O)c1cc(Oc2ccc(C(F)(F)F)cc2Cl)ccc1[N+](=O)[O-] | inactive
CCNc1nc(Cl)nc(NC(C)C)n1 | inactive
O=S(=O)(O)OOS(=O)(=O)O | inactive
O=[N+]([O-])c1ccc(Cl)cc1 | inactive
